Assay outcomes deposited in PubChem by several laboratories.
The list is not random: actives were taken first. Their share in the collection is about 1.5%.
SKBR3 24h inh = SK-BR-3 proliferation inhibitors | SK-BR-3 viability, CellTiter-Glo ATP luminescence, 24 h; stronger effect = lower value | viability, % at 10 µM | 41,000 compounds, 0.47% hits | AID 847;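 active = viability at or below the median of all test compounds minus 3 SD, in both replicates if run twice, cut at about 45% in these data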;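 note: 100% = median untreated cell wells and 0% = median positive control drug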
ROCK2 blocker = ROCK2 (human) kinase inhibition; O75116; purified ROCK2, Kinase-Glo ATP depletion luminescence; inhibition, % at 6 µM; 60,000 compounds, 0.35% hits;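 active = inhibition above the screen-wide mean inhibition plus 3 SD, cut at about 18% in these data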;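 note: plate controls were DMSO wells for no effect and Y-27632 control wells after no-enzyme background subtraction for full effect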
HER2 expr 66K = Her2 kinase expression inhibition; P04626; SKBR-3 HER2 protein level, AlphaScreen, 18-24 h; stronger effect = lower value; HER2 level % of control, % at 10 µM; 65,000 compounds, 0.69% hits; AID 645;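 active = HER2 level under 5% of the carrier-only control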;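 note: 100% = DMSO carrier and 0% = 500 nM PU-H71 HSP90 inhibitor; lower value means stronger loss of Her2 protein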
PKA inh = PKA (human) kinase inhibition; P17612; PKA Kemptide phosphorylation, Kinase-Glo ATP luminescence; inhibition, % at 6 µM; 65,000 compounds, 0.1% hits;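 active = inhibition above the screen-wide mean inhibition plus 3 SD, cut at about 21% in these data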
JNK3 inh = inhibitors of human JNK3 kinase; purified JNK3 kinase activity, HTS; P53779; inhibition, % at 8 µM; 60,000 compounds, 0.61% hits; in the data active = inhibition above about 17%;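 note: 0% = DMSO and 100% = reference inhibitor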
An asterisk follows results filed as active; x = no result given.

SMILES	SKBR3 24h inh	ROCK2 blocker	HER2 expr 66K	PKA inh	JNK3 inh
COc1ccc(N2CCN(Cc3cc(=O)oc4cc(C)c(Cl)c(C)c34)CC2)cc1	42*	-3	74	-3	-2
Cc1nc2nc(-c3cccnc3)nn2c(C)c1Cl	89	1	78	-3	-3
Cc1[nH]c2ccccc2c1C(=O)COC(=O)C1CCC(=O)N1 (stereo unspecified)	x	6	-21*	10	-7
CCN(CC)c1ccc2cc(-c3nc4ccccc4n3C)c(=O)oc2c1	x	0	62	0	-10
Cc1c(C(=O)N2CCCCC2)sc(NC(=O)C2CC2)c1C#N	89	3	114	4	3
COC(=O)CSc1nnc(CNc2ccc(OC)cc2)n1C	96	-4	97	-12	-3
Cn1c(SCc2ccc(Br)cc2)nnc1-c1ccncc1	90	17	120	25*	-4
CCN(CC)CCNC(=O)CCCCn1c(=S)[nH]c2c([nH]c3ccc(OC)cc32)c1=O	x	30*	140	13	1
O=C(Cc1cscn1)c1ccc(O)cc1O	99	-3	-18*	4	2
CCOC(=O)c1cc2sccc2n1CC(=O)c1ccc2c(c1)OCCO2	x	-3	105	4	-5
CC(C)N(Cc1nc(-c2ccccc2)no1)C(=O)CN1C(=O)c2ccccc2C1=O	95	12	-19*	14	5
O=C(Nc1nncs1)c1ccc(N2C(=O)C3C4C=CC(C4)C3C2=O)cc1 (stereo unspecified)	79	6	85	6	17*
CCn1c(COc2ccc(C)cc2)nnc1SCC(=O)Nc1ccc2c(c1)OCCO2	x	4	106	8	-1
Cc1cccc(S(=O)(=O)c2c(N)n(Cc3ccco3)c3nc4ccccc4nc23)c1	116	1	77	1	0
C(=N\c1nc2ccccc2n1CCN1CCCCC1)/c1ccc2c(c1)OCO2	82	8	83	7	-1
COc1ccccc1NS(=O)(=O)c1ccc(OC)c(OC)c1	29*	-1	95	1	4
COc1cc(CNc2ccc(N3CCOCC3)c(C(=O)O)c2)ccc1OCC(N)=O	94	-10	100	1	-5
CCc1nnc(NC(=O)CSc2nnc(CNc3ccc(Cl)cc3)o2)s1	87	6	52	12	3
COc1cccc(N2CCN(c3ncnc4c3[nH]c3ccccc34)CC2C)c1 (stereo unspecified)	60	-11	6	-10	-1
Cn1c(COc2ccccc2)nnc1SCCC(=O)Nc1ccccc1	116	4	112	1	6
CCOc1cc(C2NC(=O)NC(C)=C2C(=O)OCc2ccccc2)ccc1O (stereo unspecified)	110	-2	104	0	19*
CC#CCCCC(=O)Nc1cc(OC)nc(OC)n1	97	3	-24*	-1	1
Cc1ccc(S(=O)(=O)NC(CC(=O)NCC2CCCO2)c2ccco2)cc1 (stereo unspecified)	x	8	111	11	5
CCN(CC)c1ccc2cc(-c3nc4ccccc4[nH]3)c(=O)oc2c1	42*	1	90	-1	1
CCCc1nc(SCC(=O)Nc2cc(C)on2)c2ccccc2n1	125	0	90	-1	21*
SMILES	SKBR3 24h inh	ROCK2 blocker	HER2 expr 66K	PKA inh	JNK3 inh
CC(=O)c1sc(NC(=O)C2COc3ccccc3O2)nc1C (stereo unspecified)	x	4	67	-2	9
CCC1Oc2ccccc2N(CC(=O)Nc2ccc3c(c2)OCCO3)C1=O (stereo unspecified)	81	x	90	1	x
Cc1ccccc1Cn1cc(S(=O)(=O)CC(=O)N2CCCCC2)c2ccccc21	x	x	x	8	x
CCN(CC)S(=O)(=O)c1cc(Br)c(C)cc1OC	98	-2	82	4	2
Cc1nn(C)c(C)c1Sc1ccc(Br)cc1	56	-4	-9.0*	-2	-2
O=C1CC(Sc2nnnn2C2CCCCC2)C(=O)N1c1ccccc1 (stereo unspecified)	x	2	-3.2*	-4	-10
N#Cc1c(N)nc(SCc2ccncc2)c(C#N)c1-c1cccs1	91	4	60	1	21*
CS(=O)(=O)n1nc(OC(=O)c2cccc3ccccc23)cc1N	42*	5	60	10	5
O=C1NC(=O)c2cc(NC(=O)C3CCCCC3)ccc21	94	18*	47	6	0
CCOP(=O)(c1ccccc1Cl)C1(O)CCCCC1 (stereo unspecified)	82	4	-28*	8	1
C#CCOC(=O)CCC(=O)Nc1cc(OC)nc(OC)n1	98	-2	106	-5	-13
Cn1c(C(=O)N2CCCC(C(=O)O)C2)cc2sccc21 (stereo unspecified)	x	3	104	4	0
CCOC(=O)N1CCN(c2nnnn2-c2ccccc2)CC1	101	0	-26*	5	0
COC(=O)c1ccc(Cn2cnc3ccccc3c2=O)cc1	81	x	96	7	x
Cc1ccsc1C(=O)OCC(=O)Nc1sccc1C(N)=O	x	2	97	7	13
C=CCOc1cccc(C2/C(=C(/O)c3ccccc3)C(=O)C(=O)N2CCCN2CCOCC2)c1 (stereo unspecified)	84	1	110	1	2
c1ccc(N2CCN(c3c4c(nc5ncnn35)CCC4)CC2)cc1	x	x	89	0	x
Cc1ccnc(Nc2nc(-c3c(C)nc4sccn34)cs2)c1	x	4	27	6	34*
O=C(NCC1CCCCC1)C1CCN(C(=O)NC2CCCCC2)CC1	35*	-4	110	-2	7
COc1ccc(-c2nnc3n2N=C(c2ccccc2)CS3)cc1OC	24*	4	16	8	-2
COc1ccccc1C(CC(=O)Nc1nccs1)c1ccco1 (stereo unspecified)	90	3	-17*	4	2
CC12C(=O)N(c3nccs3)C(=O)C1C1C=CC2C1 (stereo unspecified)	96	4	91	7	4
Cc1cccc2nc(Cn3c(=O)n(CCC(=O)NCc4ccco4)c(=O)c4ccccc43)cc(=O)n12	79	-4	71	-5	-5
O=C(O)c1cc(NCc2ccc3c(c2)OCO3)ccc1N1CCOCC1	86	51*	85	7	2
NC(=O)C1(N2CCCCC2)CCN(C(=O)c2ccc(-n3cnnn3)cc2)CC1	42*	5	145	9	2
SMILES	SKBR3 24h inh	ROCK2 blocker	HER2 expr 66K	PKA inh	JNK3 inh
COCc1cc(C)nc(Nc2ccc(C)cc2C)c1C#N	38*	4	9	6	1
Cc1sc2nc(C(C)Nc3ccccc3N3CCOCC3)[nH]c(=O)c2c1C (stereo unspecified)	x	4	59	6	6
CCN1/C(=C/C(=O)c2ccco2)Sc2ccccc21	x	-7	-0.5*	-4	4
CN(C1=NC(=O)C(CC(=O)Nc2ccc(Br)cc2)S1)c1ccc(O)cc1 (stereo unspecified)	92	4	94	-1	1
CC(C)N(Cc1nc(-c2ccccc2)no1)C(=O)CCCN1C(=O)c2ccccc2C1=O	84	2	101	-3	-1
COc1ccc(CCNC(=O)CSc2nc(N)c(C#N)c(-c3cccs3)c2C#N)cc1OC	59	-5	1.8*	0	-1
